# 12-LOX inh = Primary qHTS assay for inhibitors of human arachidonate 12S-lipoxygenase (ALOX12): Round 2; purified 12hLO, xylenol orange hydroperoxide absorbance; AID 1671190, 2021; actives 1.1% (n = 580,000); Polyunsaturated fatty acid lipoxygenase ALOX12 (Homo sapiens), P18054; Potency, µM (series often up to 108 µM), for inactives: top-dose activity change, negative = inhibition, actives largely listed as inhibitors
# Target sequence (P18054 whole entry, looked up): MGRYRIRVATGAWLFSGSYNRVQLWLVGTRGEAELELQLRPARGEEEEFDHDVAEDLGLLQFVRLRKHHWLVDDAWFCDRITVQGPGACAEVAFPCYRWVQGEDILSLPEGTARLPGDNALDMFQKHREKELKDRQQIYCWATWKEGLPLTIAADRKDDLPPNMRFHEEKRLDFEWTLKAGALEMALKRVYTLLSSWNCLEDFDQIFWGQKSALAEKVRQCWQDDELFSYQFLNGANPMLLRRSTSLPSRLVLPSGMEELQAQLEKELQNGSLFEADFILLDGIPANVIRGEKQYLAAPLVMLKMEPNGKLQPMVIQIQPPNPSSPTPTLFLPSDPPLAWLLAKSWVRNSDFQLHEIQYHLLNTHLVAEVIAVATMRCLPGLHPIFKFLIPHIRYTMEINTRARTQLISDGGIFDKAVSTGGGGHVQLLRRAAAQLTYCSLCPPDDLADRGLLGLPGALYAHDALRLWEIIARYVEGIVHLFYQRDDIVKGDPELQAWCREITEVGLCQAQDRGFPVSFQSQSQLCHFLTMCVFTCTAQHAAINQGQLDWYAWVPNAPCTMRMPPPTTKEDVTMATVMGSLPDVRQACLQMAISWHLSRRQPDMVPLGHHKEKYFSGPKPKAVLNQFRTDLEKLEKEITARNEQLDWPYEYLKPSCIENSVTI
#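 Hydroperoxide product was detected by ferrous iron/xylenol orange as the 573 to 405 nm absorbance ratio. Arachidonic acid at 40 uM (final) was turned over for 30 min at room temperature by 150 nM human 12hLO, pH 7.0 Hepes buffer, after 15 min compound preincubation.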
# ELG1 repair inh = qHTS screen for small molecules that inhibit ELG1-dependent DNA repair in human embryonic kidney (HEK293T) cells expressing luciferase-tagged ELG1; HEK293T ELG1-luciferase reporter, luminescence, 16 h; DNA damage induced by 5-fluorouridine; Potency, µM (titrated, usually from 46.1 µM), for the others: at the top dose activity change, negative = inhibition, usual class: inhibitors; actives 2.3% (n = 330,000); AID 504467, 2011; note: nearly all actives have a fitted effect of over 55% in size
#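 DMSO vehicle served as the neutral condition. Each well held 2,000 cells given 5-fluorouridine plus compound; after 16 hr at 37 °C/5% CO2, ONE-Glo was added and luciferase measured 30 min later.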
# RORgamma inh = qHTS for inhibitors of ROR gamma transcriptional activity; Nuclear receptor ROR-gamma (Mus musculus), P51450; Drosophila S2 Gal4-RORgamma UAS-luciferase reporter, 20 h; Potency, µM (titrated, usually from 53.6 µM), for the others: at the top dose activity change, negative = inhibition, actives largely listed as inhibitors; actives 5.4% (n = 310,000); note: nearly all actives have a fitted effect of over 60% in size
#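 Drosophila Schneider cells stably carrying a metallothionein-driven Gal4 DBD–ROR gamma fusion and a UAS-Photinus luciferase reporter were exposed to compound for 1 hr, then induced with copper sulfate (700 uM final) for 20 hr at ambient temperature before luminescence reading.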
# DT40 TDP1 no CPT = qHTS for Inhibitors of human tyrosyl-DNA phosphodiesterase 1 (TDP1): qHTS in cells in absence of CPT | Potency, µM (highest dose often 46.2 µM), for the others: at the top dose activity change, negative = growth inhibition, hits mostly inhibitors | DT40 Tdp1-/- hTDP1 cells, no CPT, ATP luminescence, 48 h | actives 15% (n = 420,000) | AID 686978, 2013; note: nearly all actives have a fitted effect of over 55% in size
#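 A cellular qHTS used chicken DT40 cells lacking endogenous Tdp1 but carrying stably transfected human TDP1. Compounds were applied without camptothecin, and cell growth kinetics were judged by ATP-dependent luminescence after ≥48 hr.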
# DT40 TDP1 CPT = qHTS for Inhibitors of human tyrosyl-DNA phosphodiesterase 1 (TDP1): qHTS in cells in presence of CPT; Potency, µM (series often up to 46.2 µM), for the others: at the highest dose activity change, negative = growth inhibition, most hits filed as inhibitors; actives 12% (n = 420,000); chicken DT40 Tdp1-/-;hTDP1 cells + 20 nM CPT, ATP luminescence, 48 h; note: nearly all actives have a fitted effect of over 55% in size
#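 Chicken DT40 Tdp1-/- cells stably complemented with human TDP1 were seeded at 400 cells/well in medium containing 20 nM camptothecin, exposed to pin-transferred compounds, and grown at 37 °C for at least 48 hr. Viability was read as ATP luminescence.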
# Gal4-VP16 FLuc = VP16 counterscreen qHTS for inhibitors of ROR gamma transcriptional activity; Drosophila S2 Gal4-VP16 UAS-luciferase, luminescence, 20 h; Potency, µM (top dose mostly 53.6 µM), inactives show at the top dose activity, negative = inhibition, usual class: inhibitors; actives 3.5% (n = 310,000);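 note: Gal4-VP16 expression switched on by copper sulfate through the metallothionein promoter; nearly all actives have a fitted effect of over 50% in size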
# An asterisk follows results filed as active; ? = inconclusive; · = not tested or not shown; ! = a repeat was not active; [ ] = another dose, or the depositor's remark. An excerpt weighted towards active compounds, which were near 15% of everything screened. Calls come from the whole dose curve; as a rule, active = well fitted curve in the direction sought with a large enough effect; inconclusive = small, poorly fitted or top-dose-only effect, or another doubt; inactive = no such curve, though single readings can be large; an effect the other way counts as inactive or inconclusive. % is set by controls: 0 for no effect and ±100 for the full control effect; potency is the fitted concentration of half-maximal effect.
SMILES,12-LOX inh,ELG1 repair inh,RORgamma inh,DT40 TDP1 no CPT,DT40 TDP1 CPT,Gal4-VP16 FLuc
CC(=O)N1c2ccccc2C2(O)N=C(C)SC12 (centres undefined),·,-3.0%,7.94µM*,?,16.4µM*,4.47µM*
COCc1nn2c(N)c(-c3ccccc3)cnc2c1-c1ccccc1,6.0%,-7.4%,?,-22.6%,5.9%,-4.3%
CC(NC(=O)c1ccc2cccc(F)c2n1)c1ccccc1-n1cccn1 (centres undefined),10.9%,·,·,·,·,·
CSc1nnc(-c2sc3cc(C(F)(F)F)cnc3c2-c2cccnc2)n1C,-0.1%,?,-20.0%,16.4µM*,?,-0.4%
Cc1ccc(OCC(=O)Nc2ccc(O)c(-c3nc4cc(C)c(C)cc4o3)c2)cc1,·,·,·,1.58µM*,?,·
CN1C(=O)CCC2(CNC(=O)c3cccs3)CCC=C12 (centres undefined),4.2%,·,·,·,·,·
O=C(Cc1c[nH]c2ncc(-c3ccc(F)c(Cl)c3)cc12)NCc1cccnc1,4.9%[176 µM],·,·,·,·,·
O=C(O)C(c1c[nH]c2ccc(Cl)cc12)N1CCN(c2cccc(Cl)c2)CC1 (centres undefined),-17.8%,·,·,·,·,·
COc1ccc(-c2csc(N(Cc3ccccc3)C(=O)COc3ccc(Cl)cc3)n2)cc1,1.0%,?,-11.0%,18.4µM*,20.6µM*,-3.8%
Cn1ccnc1-c1nccn1CC(CO)Cc1ccsc1 (centres undefined),52.4%,·,·,·,·,·
COc1ccc(S(=O)(=O)Oc2ccc3c(c2)O/C(=C\c2ccccc2)C3=O)cc1,-6.5%,·,·,·,·,·
OCCCc1cn(CC2CCCCC2)nn1,5.8%,-0.5%,6.5%,-1.4%,-15.2%,-5.1%
Cc1oc(-c2ccccc2)nc1C(=O)OCC(=O)NC(N)=O,-7.9%,·,·,·,·,·
COc1ccc(-c2nc(C#N)c(NCC(c3cccs3)N(C)C)o2)cc1 (centres undefined),-12.6%,·,·,·,·,·
Cc1c(C(=O)N2CCCC2)oc2c1-c1nn(CC(=O)NCc3ccccc3Br)cc1CC2,0.0%,·,·,20.6µM*,?,·
COc1ccccc1CN(C)C(=O)c1cc(C)nc2ccccc12,-1.9%,-28.5%,?,16.4µM*,16.4µM*,-17.9%
Cc1cccc(-n2ccc(=O)c(C(=O)Nc3ccc(S(=O)(=O)N4CCOCC4)cc3)n2)c1,3.6%,-11.8%,16.0%,23.1µM*,?,-5.9%
CC(C)CNC(=O)C(Cc1ccccc1)NC(=O)c1ccccc1 (centres undefined),48.2%,·,·,·,·,·
S=c1[nH]nc(-c2cc(-c3ccco3)[nH]n2)n1-c1cccc2ccccc12,?,0.0%,23.5%,?,-6.7%,-1.7%
COC(=O)c1cnc(NC(=O)COc2cccc3ccccc23)s1,-28.8%,·,·,·,·,·
C#CCN(C[C@@H]1[C@@H](OC(=O)NCc2ccccc2)[C@@H](OC(=O)NCc2ccccc2)Cn2c(=O)n(CCCCCC)c(=O)n21)S(=O)(=O)c1ccc(C)cc1,-5.8%,·,·,?,?,·
Cc1oc(-c2ccc(Cl)cc2)nc1CN1CCCC(C(=O)NCCc2ccc(Cl)cc2)C1 (centres undefined),-20.9%,·,·,5.8µM*,7.31µM*,·
CCc1nnc(NC(=O)Cn2c(=O)oc3ccccc32)s1,11.4%,-3.8%,0.2%,?,-0.3%,5.5%
Cc1cc(NC(=O)CSc2nc(C(C)C)nc3sc(C)c(C)c23)no1,10.3%,3.4%,-33.2%,-29.4%,-26.3%,-28.1%
CCCc1c(C(=O)OCC)[nH]c2c1C(=O)CC(c1ccc(F)cc1)C2 (centres undefined),-20.7%,·,·,·,·,·
SMILES,12-LOX inh,ELG1 repair inh,RORgamma inh,DT40 TDP1 no CPT,DT40 TDP1 CPT,Gal4-VP16 FLuc
CN=C(NC)NCc1ccc(C(=O)OC)cc1,25.1µM*,·,·,·,·,·
CCCn1c(SCC(=O)N2CC(=O)Nc3ccccc32)nc2ccccc21,-7.0%,-3.7%,-30.2%,?,6.4%,0.6%
CC(=O)Nc1ccc(NC(=O)c2sc3nc4n(c(=O)c3c2C)CCCCC4)cc1,-28.3%,?,-10.4%,10.3µM*,11.6µM*,-3.3%
O=C(C[n+]1ccccc1)N/N=C/c1cc(Br)cc(Br)c1O,·,20.6µM*,-38.3%,5.4%,8.0%,-22.2%
CCOC(=O)[C@H]1[C@H]2COc3ccc(Cl)cc3[C@@H]2N2C(=O)c3cc(F)c(F)cc3NC(=O)[C@@]12C,-2.0%,-8.9%,·,23.1µM*,?,·
Cc1ccc(/C=N/NC(=O)c2nnn(-c3nonc3N)c2CSc2ccccc2)s1,11.4%,?,3.98µM*,-7.0%,19.4%,5.01µM*
Cc1cccc(NC(=S)Nc2ccc(Oc3ccccc3)cc2)n1,10µM*,26.4%,8.9%,?,?,?
COc1ccc(C(C)=O)c(OCc2ccc(C#N)cc2)c1,-1.0%,·,·,·,·,·
CCc1sc(Nc2cccc(C)c2C)nc1-c1cc2cccc(OC)c2oc1=O,-18.1%,·,·,20.6µM*,?,·
O=[N+]([O-])c1cccc(-c2nc3ccc([N+](=O)[O-])cc3[nH]2)c1,0.0%,-19.1%,?,20.6µM*,10.3µM*,0.0%
O=C(Nc1cc(C(F)(F)F)ccc1F)C1Cc2c(-c3ccccc3Oc3ccccc3)ccnc2O1 (centres undefined),1.4%,·,·,18.4µM*,?,·
CNC(=O)c1ccccc1Sc1cccc2cccc(C(=O)O)c12,7.2%,1.3%,-6.6%,9.8%,-0.4%,3.6%
c1ccc(CN2CCN(C3=Nc4cccc5cccc3c45)CC2)cc1,0.0%,?,?,?,?,-24.1%
Nc1nonc1C(=O)N/N=C/c1ccc(-c2cccc([N+](=O)[O-])c2)o1,-22.2%,?,-17.3%,?,-22.7%,2.4%
O=C1C(=C2CCCCC2)SC(=S)N1Cc1ccco1,?,-13.9%,12.6µM*,16.4µM*,?,-0.8%

# Bioassay records from PubChem BioAssay.
